# Test results: the supplement of paper PMC8285479
# Counter-ions that a name gives are not always drawn. ± gives the standard deviation of the averaged measurements. The full ranking holds about 1,900 compounds; the median of “normalised cell viability (NPI; 0 = phenylarsine oxide control, 1 = DMSO control)” is about 1, and the lowest 2% start at about 0.039. The sample as a whole holds a higher share of the lowest values than the screen did.
# System: NCI-H1944
# Experiment: normalised cell viability (NPI; 0 = phenylarsine oxide control, 1 = DMSO control) (fraction of DMSO control); NCI-H1944 is a non-small cell lung cancer line; higher = more viable cells (less compound toxicity)
# Conditions: 6 days
# [1] = glucocorticoid arm: hydrocortisone 2.75 uM co-treatment, compound 1 µM
# [2] = glucocorticoid arm: hydrocortisone 2.75 uM co-treatment, compound 5 µM
# [3] = glucocorticoid arm: hydrocortisone 2.75 uM pre-treated 2 days and continued, compound 1 µM
# [4] = glucocorticoid arm: hydrocortisone 2.75 uM pre-treated 2 days and continued, compound 5 µM
# [5] = glucocorticoid arm: vehicle, compound 1 µM
# [6] = glucocorticoid arm: vehicle, compound 5 µM
# 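Note: CTB read-out in 384-well plates, triplicate wells, NPI normalised per plate against 1 µM phenylarsine oxide (0) and 0.1% DMSO (1) controls.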
SMILES,normalised cell viability [1],normalised cell viability [2],normalised cell viability [3],normalised cell viability [4],normalised cell viability [5],normalised cell viability [6]
COc1cc(C(O)CN)ccc1O (racemic) [(±)-Normetanephrine hydrochloride],0.9973 ± 0.0025,1.01 ± 0.021,1.01 ± 0.01,0.867 ± 0.27,0.9953 ± 0.0045,1 ± 0.016
C[C@H]1OC[C@@H](C[N+](C)(C)C)O1 [(+)-cis-Dioxolane],1.017 ± 0.0058,1.02 ± 0.01,1 ± 0.018,1.04 ± 0.081,1.01 ± 0.01,1.006 ± 0.0063
COc1ccc2c3c1O[C@H]1C(=O)CC[C@@]4(O)C(C2)N(CC2CC2)CCC314 (stereo partly specified) [3-Methoxynaltrexone hydrochloride],0.9917 ± 0.0068,0.99 ± 0.018,0.985 ± 0.013,1.02 ± 0.07,0.9977 ± 0.0025,0.998 ± 0.013
c1ccc(C2(c3ccccc3)CC2C2=NCCN2)cc1 (stereo unspecified) [Cibenzoline succinate],0.992 ± 0.013,0.994 ± 0.027,1.003 ± 0.0058,1.02 ± 0.078,1.007 ± 0.0058,1.01 ± 0.01
CN1CCCCC1Cn1cc(C(=O)c2cc([N+](=O)[O-])ccc2I)c2ccccc21 (stereo unspecified),1.02 ± 0.015,0.99 ± 0.026,1.04 ± 0.01,1.01 ± 0.029,1.013 ± 0.0058,1.001 ± 0.0081
CCCN1CC[C@@H]2c3cc(O)ccc3CC[C@@H]21 (racemic) [cis(+/-)-8-OH-PBZI hydrobromide],0.993 ± 0.011,0.975 ± 0.021,1.01,1.02 ± 0.092,0.9937 ± 0.0071,1.007 ± 0.0058
C[C@H]1CNCCc2ccc(Cl)cc21 [Lorcaserin HCl],1.003 ± 0.0064,1.02 ± 0.029,1 ± 0.019,1.02 ± 0.029,1.003 ± 0.0061,0.998 ± 0.0035
N[C@@H](Cn1ccc(=O)[nH]c1=O)C(=O)O [S(-)-Willardiine],1.007 ± 0.0058,1.023 ± 0.0058,0.847 ± 0.28,1.02 ± 0.015,1.002 ± 0.007,1.007 ± 0.0058
c1ccc2c(c1)[I+]c1ccccc1-2 [Diphenyleneiodonium chloride],0.45 ± 0.015,0.0556 ± 0.0019,0.649 ± 0.014,0.0883 ± 0.044,0.232 ± 0.015,0.00555 ± 0.0077
CN1CC[C@]2(CCN3CCc4c(oc5ccccc45)[C@@H]3C2)N(C)C1=O,1.003 ± 0.0058,0.974 ± 0.015,1.01,0.889 ± 0.24,1.013 ± 0.0058,1.02 ± 0.015
CCN(CC)C(=O)N[C@H]1C[C@@H]2c3cccc4[nH]cc(c34)C[C@H]2N(C)C1 [S(+)-Terguride],0.989 ± 0.011,1.01 ± 0.02,0.79 ± 0.37,0.996 ± 0.016,0.9953 ± 0.0015,0.993 ± 0.0056
CCCn1c(C)c(C(=O)c2cccc3ccccc23)c2ccccc21,1.001 ± 0.0083,1.03 ± 0.023,1.007 ± 0.0058,1.06 ± 0.09,0.9977 ± 0.004,1.01 ± 0.023
"Cc1c(C(=O)c2cccc3ccccc23)c2cccc3c2n1[C@H](CN1CCOCC1)CO3 [( R)-(+)-WIN 55,212-2 mesylate]",1.004 ± 0.01,0.0209 ± 0.0039,1.01 ± 0.029,0.016 ± 0.002,1.013 ± 0.0058,0.00693 ± 0.00096
CCC(=O)CCCCC[C@@H]1NC(=O)[C@H]2CCCCN2C(=O)[C@H]([C@@H](C)CC)NC(=O)[C@H](Cc2cn(OC)c3ccccc23)NC1=O [Apicidin],0.387 ± 0.16,0.954 ± 0.041,0.644 ± 0.15,0.983 ± 0.03,0.0476 ± 0.028,0.96 ± 0.022
CCS(=O)(=O)Nc1cccc(C(=C2CCCCC2)c2cnc[nH]2)c1,1.006 ± 0.0063,1.04 ± 0.015,1.01 ± 0.011,1.04 ± 0.028,0.985 ± 0.013,0.9933 ± 0.0061
"CN1CC[C@@]2(C)c3cc(O)ccc3N(C)C12 (single isomer, unassigned; (-)) [(-)-Eseroline fumarate]",0.9967 ± 0.0058,0.972 ± 0.013,1.03 ± 0.045,0.971 ± 0.011,0.9967 ± 0.0042,0.996 ± 0.012

SMILES,normalised cell viability [1],normalised cell viability [2],normalised cell viability [3],normalised cell viability [4],normalised cell viability [5],normalised cell viability [6]
CCn1cnc2c(Nc3cccc(Cl)c3)nc(N[C@@H]3CCCC[C@@H]3N)nc21,0.783 ± 0.025,0.0569 ± 0.018,1.01 ± 0.011,0.182 ± 0.0028,0.321 ± 0.043,0.0192 ± 0.0037
C[C@H](N)CN1CCc2ccc(Br)cc21 [VER-3323 hemifumarate salt],1.001 ± 0.0085,1.01 ± 0.024,1 ± 0.011,1.05 ± 0.021,0.9897 ± 0.0015,1 ± 0.015
C[C@H]1O[C@@H](C[N+](C)(C)C)CS1,1.013 ± 0.0058,1.007 ± 0.0058,1,1 ± 0.024,0.9857 ± 0.0046,0.9857 ± 0.0038
"CC12CCC3C(CCC4=C(O)C(=O)CCC43C)C1CCC2=O (stereo unspecified) [4-Androsten-4-ol-3,17-dione]",0.9977 ± 0.0021,0.9747 ± 0.0093,0.999 ± 0.001,1 ± 0.011,0.995 ± 0.015,1.003 ± 0.0061
Cc1c(N)nc([C@H](CC(N)=O)NC[C@H](N)C(N)=O)nc1C(=O)N[C@H](C(=O)N[C@H](C)[C@@H](O)[C@H](C)C(=O)N[C@H](C(=O)NCCc1nc(-c2nc(C(=O)NCCC[S+](C)C)cs2)cs1)[C@@H](C)O)[C@@H](OC1OC(CO)C(O)C(O)C1OC1OC(CO)C(O)C(OC(N)=O)C1O)c1cnc[nH]1 (stereo partly specified) [Bleomycin sulfate],0.669 ± 0.048,0.196 ± 0.017,0.9903 ± 0.0051,0.637 ± 0.034,0.142 ± 0.024,0.0339 ± 0.0093
CCC1(c2ccc(N)cc2)CCC(=O)NC1=O (racemic) [(±)-p-Aminoglutethimide],0.997 ± 0.0052,1.01,0.866 ± 0.23,1 ± 0.027,1.006 ± 0.0063,1
CN[C@@H]1C[C@@H](c2ccc(Cl)c(Cl)c2)c2ccccc21 [Indatraline hydrochloride],1 ± 0.0095,0.931 ± 0.02,1.02 ± 0.021,1.04 ± 0.084,1.01,1.03 ± 0.05
C[Se]C[C@H](N)C(=O)O [Se-(methyl)selenocysteine hydrochloride],1.006 ± 0.0069,1.02 ± 0.015,1,0.859 ± 0.28,1.006 ± 0.0069,1.01 ± 0.016
C=C(C)[C@H]1Cc2c(ccc3c2O[C@@H]2COc4cc(OC)c(OC)cc4[C@@H]2C3=O)O1 [Rotenone],0.627 ± 0.064,0.39 ± 0.013,0.969 ± 0.016,0.685 ± 0.094,0.22 ± 0.011,0.115 ± 0.019
C=CCc1ccccc1OCC(O)CNC1(C)CCC(C(C)(C)NC(=O)CBr)CC1 (stereo unspecified) [Bromoacetyl alprenolol menthane],0.9893 ± 0.0093,-0.000605 ± 0.0006,0.994 ± 0.016,0.0027 ± 0.0058,0.978 ± 0.004,-0.000518 ± 0.00015
C1CN1c1nc(N2CC2)nc(N2CC2)n1 [Triethylenemelamine],1.023 ± 0.0058,0.775 ± 0.022,1.017 ± 0.0058,0.989 ± 0.015,0.993 ± 0.0082,0.273 ± 0.028
C=CCN(C1=NCCN1)c1c(Cl)cccc1Cl [Alinidine],0.999 ± 0.012,0.992 ± 0.016,1.02 ± 0.049,1 ± 0.021,0.9973 ± 0.0031,0.9913 ± 0.0035
O=C1C=CC(=O)C=C1 [p-Benzoquinone],1.007 ± 0.0058,1.01 ± 0.012,1.006 ± 0.0075,0.999 ± 0.03,1.01 ± 0.012,0.999 ± 0.011
Cc1nc(-c2ccc(-c3ccc(C(=O)N4CCc5cc6c(cc54)C4(CCN(C)CC4)CO6)cc3)c(C)c2)no1,0.994 ± 0.0066,0.356 ± 0.53,1.02 ± 0.02,1.1 ± 0.021,0.994 ± 0.014,0.00588 ± 0.0059
"CC1C2Cc3ccc(O)cc3C1(C)CCN2CC1CC1 (single isomer, unassigned; (+)) [(+)-Cyclazocine]",1.001 ± 0.0085,1.003 ± 0.0058,1 ± 0.01,0.978 ± 0.013,1.01,0.9993 ± 0.0095
